Assay results: the supplement of paper PMC13380429

Test system: Vero E6 infected with SARS-CoV-2
Assay: SARS-CoV-2 infection rate relative to infected DMSO; higher = more infection, active = 60 or less
Details: 24 h

| SMILES | SARS-CoV-2 infection rate |
| --- | --- |
| O=C1N[C@@H]2[C@@H](O)[C@@H](O)[C@H](O)[C@@H](CO)N2C1=O [kifunensine] (10 µM) | 94% (inactive) |
| CCCCCOc1ccc(-c2cc(-c3ccc(C(=O)N[C@H]4C[C@@H](O)[C@@H](O)NC(=O)[C@@H]5[C@@H](O)[C@@H](C)CN5C(=O)[C@H]([C@H](O)CC(N)=O)NC(=O)[C@H]([C@H](O)[C@@H](O)c5ccc(O)c(OS(=O)(=O)O)c5)NC(=O)[C@@H]5C[C@@H](O)CN5C(=O)[C@H]([C@@H](C)O)NC4=O)cc3)no2)cc1 [micafungin] (10 µM) | 94.5% (inactive) |
| CCCCNc1nc(N)c2[nH]c(=O)n(Cc3ccc(OCCN(C)C)nc3)c2n1 (10 µM) | 103% (inactive) |
| C[C@H](N)Cn1ccc2cc(F)c(Cl)cc21 (10 µM) | 90.5% (inactive) |
| Cc1cc(F)c(Nc2ncnc3cc(OCc4ccccc4)ccc23)cc1O (10 µM) | 99% (inactive) |
| CN(C)C(=O)COC(=O)Cc1ccc(OC(=O)c2ccc(NC(=N)N)cc2)cc1 [camostat-mesilate] (10 µM) | 114% (inactive) |
| CC[N+](CC)(CC(=O)Nc1c(C)cccc1C)Cc1ccccc1 [denatonium-benzoate] (10 µM) | 116% (inactive) |
| CCCCCCCCCC(=O)O[C@H]1CC[C@H]2[C@@H]3CCC4=CC(=O)CC[C@@H]4[C@H]3CC[C@]12C [Nandrolone decanoate] (10 µM) | 103% (inactive) |
| CC1(C)O[C@@H]2C[C@H]3[C@@H]4C[C@H](F)C5=CC(=O)C=C[C@]5(C)[C@H]4[C@@H](O)C[C@]3(C)[C@]2(C(=O)CO)O1 [flunisolide] (10 µM) | 109% (inactive) |
| CC(=O)Nc1cccc(O)c1 [metacetamol] (10 µM) | 97% (inactive) |
| CC1CCc2cc(F)cc3c(=O)c(C(=O)O)cn1c23 (configuration not stated) [flumequine] (10 µM) | 116% (inactive) |
| Nc1ncc(Cc2ccc(Br)cc2)s1 (10 µM) | 102% (inactive) |
| N=C(N)NCCN1CCCCCCC1 [guanethidine] (10 µM) | 109% (inactive) |
| O=C(NO)c1cnc(N2CCN(S(=O)(=O)c3ccc4ccccc4c3)CC2)nc1 (10 µM) | 115% (inactive) |
| Nc1cc(Cl)c(N=C2NCCN2)c(Cl)c1 [apraclonidine] (10 µM) | 110% (inactive) |
| Cc1cn(-c2cc(NC(=O)c3ccc(C)c(Nc4nccc(-c5cccnc5)n4)c3)cc(C(F)(F)F)c2)cn1 [nilotinib] (10 µM) | 96.5% (inactive) |
| CC(=O)Nc1cccc(Nc2ncnc(N3CCC(OCc4ccc(OC(F)(F)F)cc4)CC3)n2)c1C (10 µM) | 110% (inactive) |
| Cc1ccc(NC(=O)C(C)C)cc1C1CCN(Cc2ccc(Oc3ccc(F)c(F)c3)cc2)CC1 (0.833333 µM) | 90.5% (inactive) |
| O=C(O)CCc1c[nH]c2ccccc12 (10 µM) | 104% (inactive) |
| CO[C@H]1/C=C/O[C@@]2(C)Oc3c(C)c(O)c4c(O)c(c(/C=N/N=C/N5CCCCC5)c(O)c4c3C2=O)NC(=O)/C(C)=C\C=C\[C@H](C)[C@H](O)[C@@H](C)[C@@H](O)[C@@H](C)[C@H](OC(C)=O)[C@@H]1C (10 µM) | 108% (inactive) |
| COC(=O)Nc1ccc(-c2nc(N3CCOCC3)c3cnn(C4CCN(C(=O)OC)CC4)c3n2)cc1 (0.833333 µM) | 120% (inactive) |
| COc1ccc(C(=O)C2CCN(CC(=O)N(Cc3nc4c(c(=O)[nH]3)COCC4)CC3CC3)CC2)cc1 (10 µM) | 102% (inactive) |
| CCCCCCCCCCCCCCCC[n+]1ccn(Cc2ccccc2)c1C (0.833333 µM) | 104% (inactive) |
| CN[C@@H]1[C@H](O)[C@H](NC)[C@H]2O[C@@]3(O)C(=O)C[C@@H](C)O[C@H]3O[C@@H]2[C@H]1O [spectinomycin] (0.833333 µM) | 102% (inactive) |
| COc1cc2nccc(Oc3ccc(NC(=O)C4(C(=O)Nc5ccc(F)cc5)CC4)cc3)c2cc1OC [cabozantinib] (0.833333 µM) | 97.5% (inactive) |
| C[C@@H](N[C@H]1CCCC[C@@H]1NC(=O)c1ccc(Cl)cc1)c1cccc2ccccc12 [Calhex-231] (10 µM) | 91.5% (inactive) |
| CC(=O)[C@H]1CC[C@H]2[C@@H]3CC[C@H]4C[C@H](O)CC[C@]4(C)[C@H]3CC[C@]12C [allopregnanolone] (10 µM) | 103% (inactive) |
